High-throughput results as filed in PubChem.
Rows were chosen to be rich in hits. Some 3.5% of all compounds tested hit in one or more screens of this group.
Kir21 block: inhibitors of mouse Kir2.1 inward-rectifier potassium channel. P35561. HEK293-Kir2.1, FluxOR thallium flux fluorescence; active compounds read low. B-score at 10 µM. 310,000 tested, 0.85% active. AID 1672;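 active means fluorescence ratio B-score at or below minus 3 SD of library scores, with starting-brightness B-score within 2 SD, cut at about -4.2 in these data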;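 further: channel flux triggered by added potassium and thallium sulfate stimulus; B-score of peak minus minimum fluorescence over baseline after thallium stimulus; more negative B-score means stronger Kir2.1 block with less thallium influx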
ANO1 block: mouse TMEM16A channel inhibition, primary screen | Q8BHY3 | HEK293 TMEM16A/YFP iodide influx fluorescence, ionomycin | normalized B-score (activity score, 25-100; higher = stronger inhibition) at 10 µM | 310,000 tested, 1.2% active | AID 588511;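 active means ratio plate-corrected score three or more library SD toward inhibition, starting fluorescence score within five deviations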;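 further: score derived from kinetic fluorescence span divided by baseline fluorescence per well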
KCNK9 inh: inhibitors of human KCNK9 two-pore domain potassium channel | B-score at 10 µM | HEK293 KCNK9, FluxOR thallium flux fluorescence; active compounds read low | Q9NPC2 | 310,000 tested, 1.2% active;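 active means ratio B-score over 3 SD below the library mean, with starting fluorescence within 5 SD of its mean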;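 further: negative B-score means less thallium flux so channel inhibition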
Target sequence (Q9NPC2 whole entry, looked up, the tested form may be a part): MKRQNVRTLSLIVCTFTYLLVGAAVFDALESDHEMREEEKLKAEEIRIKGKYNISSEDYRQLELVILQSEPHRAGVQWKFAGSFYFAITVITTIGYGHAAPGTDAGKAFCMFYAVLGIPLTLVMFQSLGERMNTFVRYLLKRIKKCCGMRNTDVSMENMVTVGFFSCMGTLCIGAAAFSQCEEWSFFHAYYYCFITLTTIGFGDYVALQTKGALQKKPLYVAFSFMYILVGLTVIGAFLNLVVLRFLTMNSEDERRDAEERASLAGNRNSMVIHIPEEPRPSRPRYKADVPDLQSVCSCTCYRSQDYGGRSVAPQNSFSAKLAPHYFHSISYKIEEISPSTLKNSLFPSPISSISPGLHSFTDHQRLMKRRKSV
TMEM16A act: mouse TMEM16A channel activation, primary screen; HEK293 TMEM16A/YFP-H148Q/I152L, iodide quench fluorescence; active compounds read low; B-score at 10 µM; 340,000 tested, 0.3% active;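 active means fluorescence-ratio B-score plate-corrected deviation score at least 3 library SD below zero, with starting fluorescence score within 5 deviations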;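 further: channel opened by trigger with iodide after compound preincubation; score built on the fluorescence ratio of max minus min over baseline; more negative score means more quench and so TMEM16A activation or potentiation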
KCNK3 block: human KCNK3 channel inhibition, primary screen. CHO-KCNK3 thallium flux, FluxOR fluorescence; active compounds read low. B-score at 10 µM. 340,000 tested, 0.84% active;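 active means B-score under library mean minus 4 SD, starting fluorescence ratio at most library mean plus 5 SD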;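 further: more negative B-score means stronger inhibition of thallium flux through KCNK3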
Of the large screens only hits and unclear results are named; the others gave an inactive call.

N#CC(C#N)=C1C=C2C=C(N3CCCCCC3)CCC2CC1 (configuration not stated)	none (no result: ANO1 block)
COc1ccc(C2=NS(=O)(=O)N(C)C(C(=O)Nc3ccc(C(C)=O)cc3)=C2)cc1OC	ANO1 block 25
CCC(=O)Nc1ccc(/C(C)=N\NC(=O)c2ccc(C)s2)cc1	none
O=C(NCCOC12CC3CC(CC(C3)C1)C2)c1cccc(Br)c1	none
Cc1ccn2c(/C=N/OCc3ccc(F)cc3)c(-c3ccc(Cl)cc3)nc2c1	KCNK9 inh -7.41
COc1cc([N+](=O)[O-])ccc1NC(=O)CCS(=O)(=O)c1ccc2c(c1)n(C)c(=O)c(=O)n2C	none
Cc1ccc(CNC(=O)CCS(=O)(=O)c2ccc3c(c2)CC(C)N3C(=O)C2CC2)cc1 (configuration not stated)	none
O=C(Nc1cccc(Cl)c1)c1ccc(-n2cncn2)c([N+](=O)[O-])c1	none
C/C(=N/Nc1nc(-c2ccccc2F)nc2ccccc12)c1ccccc1O	KCNK9 inh -7.3
CSc1nnnn1-c1ccc(C)c(Cl)c1	none
COc1ccc(C2=NS(=O)(=O)N(C)C(C(=O)Nc3ccc(OC)c(OC)c3)=C2)cc1	none
CC(C)CCN1CCN(Cc2ccc(C#CC(C)(C)O)s2)CC1CCO (configuration not stated)	TMEM16A act -8.5
NNC(=O)c1cc2sccc2s1	none
COc1cc(C(=O)Nc2ccc(S(=O)(=O)N3CCCCC3)cc2)ccc1OCC(=O)N1CCOCC1	none (no result: Kir21 block, ANO1 block, KCNK9 inh)
CCC(C)c1ccccc1N1CC(C(=O)Nc2cc(S(=O)(=O)N3CCOCC3)ccc2OC)CC1=O (configuration not stated)	none
CCOC(=O)N1CCC(N2C(=O)c3ccccc3C2Nc2cc(C(=O)OC)cc(C(=O)OC)c2)CC1 (configuration not stated)	none
Clc1cccc2c1Sc1ccccc1CC2N1CCNCC1 (configuration not stated)	Kir21 block -9.7
CCN(CC)CCCN(C(=O)c1ccco1)c1nc(-c2ccc(Cl)cc2)cs1	Kir21 block -6.16
Cc1ccc(S(=O)(=O)NCCNc2ccccc2[N+](=O)[O-])cc1	Kir21 block -4.3
CCC(C)NC(=O)c1ccc(CSCc2ccccc2Cl)o1 (configuration not stated)	KCNK9 inh -6.7
CCc1ccc(OC)c(S(=O)(=O)Nc2ccc(Cc3ccncc3)cc2)c1	none
CCC(C)NCCOc1ccc(C(C)(C)c2ccccc2)cc1 (configuration not stated)	Kir21 block -11.5
CC(C)OC(=O)NCCOC(=O)Nc1ccccc1Cl	none
Cc1[nH]c2ccccc2c1C(=O)/C=C/c1ccccc1	ANO1 block 100
Clc1ccc(-c2nn3cnnc3s2)c(Cl)c1	ANO1 block 25
CCOc1nc(C)cc(C)c1S(=O)(=O)c1cccc(C)c1	none (no result: TMEM16A act, KCNK3 block)
COc1ccc(C)cc1-n1nnnc1SCC1CCCCO1 (configuration not stated)	Kir21 block -4.68
COc1ccc2cnn(CCOc3cc(C)ccc3C(C)C)c(=O)c2c1OC	Kir21 block -4.8
COc1cc2cc3c(N)c(C(=O)Nc4sc(C)c(C)c4C#N)sc3nc2cc1OC	none
C[C@H]1[C@H](C)CC[C@]2(C(=O)O)CC[C@]3(C)C(=CC[C@@H]4[C@@]5(C)C[C@@H](O)[C@H](O)C(C)(C)[C@@H]5CC[C@]43C)[C@H]12	TMEM16A act -9.75
O=C1c2ccccc2C(Nc2ccccc2)N1c1cccnc1 (configuration not stated)	none
COc1ccc(NC(=O)CN(C)CC(=O)NCC(=O)Nc2ccc(F)cc2)cc1	none
COc1ccc(C(=O)Cn2c(NCCO)nc3ccccc32)cc1OC	none
COc1ccc(C(=O)Nn2cnc3scc(-c4cccs4)c3c2=O)c(O)c1	KCNK3 block -11
c1ccc2c(c1)CCN(c1ncnc3c1[nH]c1ccccc13)C2	ANO1 block 100, KCNK3 block -8.7
Cc1ccc(S(=O)(=O)N2[C@@H](c3cccc(Cl)c3)C(C(=O)O)=CC[C@H]2c2cccc(C)c2)cc1	ANO1 block 25 (no result: Kir21 block, KCNK9 inh)
CCOCc1cc(=O)[nH]c(SC)n1	none (no result: ANO1 block)
CCOC(=O)C(CCCOc1ccccc1C)C(=O)OCC	none (no result: Kir21 block, KCNK9 inh)
COc1ccc(NC(=O)c2ccc(Cl)c(S(=O)(=O)N3CCc4ccccc4C3)c2)cn1	KCNK3 block -10
COc1ccc(CC(=O)Nc2ccc(N3CCCC3)c(C)c2)cc1	Kir21 block -9.8
CCc1nc(C)cn1S(=O)(=O)c1cc(C)c(OC)c(C)c1C	Kir21 block -5.6
CCc1nc(C)cn1S(=O)(=O)c1cc(C)c(OC)cc1C	Kir21 block -5.2
CCN(CC)S(=O)(=O)c1ccc(N2CCN(S(=O)(=O)c3ccccc3)CC2)nc1	none (no result: ANO1 block)
COc1cccc(-c2nc(NCc3ccccc3)c3ccccc3n2)c1O	none
O=C(CN1C(=O)c2cccnc2Oc2ccc(Cl)cc21)Nc1ccccc1F	KCNK9 inh -6.8
O=c1c2c3c(sc2nc2sc(C4CC4)nn12)CCCC3	ANO1 block 25
COc1cccc(NC(=O)c2cccc(N3C(=O)C4C5C=CC(C5)C4C3=O)c2)c1 (configuration not stated)	ANO1 block 25
O=C(NC1CC1)C(=O)c1c(-c2ccccc2)[nH]c2ccccc12	TMEM16A act -7.55
O=C(Oc1ccc2ccccc2c1Cl)N1CCCC1	none
O=[N+]([O-])c1ccc(NCCNS(=O)(=O)c2ccccc2)c(C(F)(F)F)c1	Kir21 block -5.8
COc1cc(NC(=S)Nc2ccccn2)cc(OC)c1	none
CCOc1ccc(NC2=NCC(=O)N2Cc2cccs2)cc1	none
O=C(CSc1nc2ccccc2nc1N1CCCC1)Nc1ccc(Cl)cc1	none
COc1ccc(CCNC(=O)c2ccc(NS(=O)(=O)c3ccc4[nH]c(=O)[nH]c4c3)cc2)cc1	none
N#Cc1c(-n2cccc2/C=N/O)sc2c1CCCC2	Kir21 block -9.8
CC(C)(c1ccccc1)c1ccc(OCCCN2CCNCC2)cc1	Kir21 block -5.77
Cc1ccccc1S(=O)(=O)Oc1cccc2c(O)cccc12	Kir21 block -4.3
COc1ccc(S(=O)(=O)N2CCC3(CC2)CC(=O)c2ccccc2O3)cc1OC	none
COc1ccc(S(=O)CC(=O)Nc2ccc(Cl)cc2Cl)cc1 (configuration not stated)	none
Cc1ccc(OCCCCN2CCCCC2)c(C)c1	none
CCCCn1c(=O)n(Cc2cccc(F)c2)c(=O)c2c1ncn2Cc1ccco1	KCNK3 block -10.3
CN(CCOCCOc1ccc(Cl)cc1Br)Cc1ccccc1	Kir21 block -7.3
CC1=CC2=NC(=O)C(c3ccccc3)C(=O)N2C=C1 (configuration not stated)	none (no result: Kir21 block, ANO1 block, KCNK9 inh)
COc1ccc(C(=O)Nc2ccnn2C2CCN(C(=O)c3cc(C)on3)CC2)cc1	none
CC(C)(C)OC(=O)C[C@H]1C/C=C\C[C@@H](CC(=O)NCCO)C(=O)NC[C@@H](c2ccccc2)OC1=O	none (no result: Kir21 block, ANO1 block, KCNK9 inh)
CC(=O)c1ccc(S(=O)(=O)N(C)CCCC(=O)NCc2ccc3c(c2)OCO3)cc1	TMEM16A act -5.81 (no result: Kir21 block, ANO1 block, KCNK9 inh)
O=C(COC(=O)c1ccccc1O)Nc1cccc2ccccc12	none (no result: Kir21 block, ANO1 block, KCNK9 inh)
CC(NC(=O)C1CC1)C(c1cccs1)N1CCOCC1 (configuration not stated)	none
O=[N+]([O-])c1ccc(S(=O)(=O)c2ccccc2)nc1	Kir21 block -8.1
